The campaign covered roughly 5,500 compounds. About 2,000 (36%) were called active. Not shown: some 18% with an inconclusive outcome. Rule as the data show it: active = normalized growth mostly below about 0.91 (no sharp cut-off); inconclusive = no clear call, values can overlap the other calls; inactive = mostly above about 0.92. This is one part of the list.
Experiment: chemical genetic growth profiling, strain panel (AID 1159580);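 also: tested at 20 µM; growth read once vehicle control cultures reached saturation at 30 °C; 1 = growth at the plate median or of vehicle wells; lower values mean less growth of the strain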
Settings: growth OD

Measured: normalized growth

CC1(C)C(O)CC(O)C2(C)C1CC(O)C1(C)C2CCC2(C)C(c3ccoc3)CC3OC321 (stereo unspecified)
inactive: S. cerevisiae deletion strains, locus YBR021W, strain FUR4, hits give low values 0.936 | S. cerevisiae deletion strains, locus YBR229C, strain ROT2, hits give low values 1.01 | S. cerevisiae deletion strains, locus YCL029C, strain bik1, hits give low values 1 | S. cerevisiae deletion strains, locus YDL035C, strain GPR1, hits give low values 0.969 | S. cerevisiae deletion strains, locus YDL074C, strain BRE1, hits give low values 0.973 | S. cerevisiae deletion strains, locus YDL101C, strain DUN1, hits give low values 1 | S. cerevisiae deletion strains, locus YDL134C, strain PPH21, hits give low values 0.992 | S. cerevisiae deletion strains, locus YDL185W, strain tfp1, hits give low values 1.02 | S. cerevisiae deletion strains, locus YDL192W, strain arf1, hits give low values 1 | S. cerevisiae deletion strains, locus YDR101C, strain arx1, hits give low values 0.987 | S. cerevisiae deletion strains, locus YDR162C, strain NBP2, hits give low values 0.998 | S. cerevisiae deletion strains, locus YDR318W, strain mcm21, hits give low values 1 | S. cerevisiae deletion strains, locus YDR388W, hits give low values 1.01 | S. cerevisiae deletion strains, locus YDR502C, strain sam2, hits give low values 0.998 | S. cerevisiae deletion strains, locus YEL061C, strain CIN8, hits give low values 0.997 | S. cerevisiae deletion strains, locus YER110C, hits give low values 1.02 | S. cerevisiae deletion strains, locus YER155C, strain BEM2, hits give low values 0.996 | S. cerevisiae deletion strains, locus YER167W, strain BCK2, hits give low values 1 | S. cerevisiae deletion strains, locus YGL078C, strain dbp3, hits give low values 1.01 | S. cerevisiae deletion strains, locus YGL086W, strain mad1, hits give low values 0.99 | S. cerevisiae deletion strains, locus YGL248W, strain PDE1, hits give low values 1 | S. cerevisiae deletion strains, locus YGR078C, strain PAC10, hits give low values 0.991 | S. cerevisiae deletion strains, locus YGR135W, strain pre9, hits give low values 0.997 | S. cerevisiae deletion strains, locus YGR252W, strain gcn5, hits give low values 0.981 | S. cerevisiae deletion strains, locus YHR030C, strain SLT2, hits give low values 1.01 | S. cerevisiae deletion strains, locus YHR079C, strain IRE1 (second series), hits give low values 1.02 | S. cerevisiae deletion strains, locus YHR094C, strain hxt1, hits give low values 1.01 | S. cerevisiae deletion strains, locus YHR129C, strain ARP1, hits give low values 0.998 | S. cerevisiae deletion strains, locus YHR200W, strain rpn10, hits give low values 1 | S. cerevisiae deletion strains, locus YIL066C, strain RNR3, hits give low values 0.99 | S. cerevisiae deletion strains, locus YIL073C, strain SPO22, hits give low values 1.04 | S. cerevisiae deletion strains, locus YIL125W, strain kgd1, hits give low values 1.01 | S. cerevisiae deletion strains, locus YIR030C, strain dcg1, hits give low values 1.02 | S. cerevisiae deletion strains, locus YJL095W, strain BCK1, hits give low values 0.978 | S. cerevisiae deletion strains, locus YJL134W, strain LCB3, hits give low values 0.998 | S. cerevisiae deletion strains, locus YJL168C, strain set2, hits give low values 1.01 | S. cerevisiae deletion strains, locus YJL187C, strain SWE1 (second series), hits give low values 0.996 | S. cerevisiae deletion strains, locus YKL009W, strain mrt4, hits give low values 0.982 | S. cerevisiae deletion strains, locus YKL068W, hits give low values 1.01 | S. cerevisiae deletion strains, locus YKL085W, strain MDH1 (second series), hits give low values 0.996 | S. cerevisiae deletion strains, locus YKL085W, strain MDH1, hits give low values 0.996 | S. cerevisiae deletion strains, locus YKR001C, strain vps1, hits give low values 0.99 | S. cerevisiae deletion strains, locus YLR039C, strain RIC1, hits give low values 1.03 | S. cerevisiae deletion strains, locus YLR058C, strain SHM2, hits give low values 0.998 | S. cerevisiae deletion strains, locus YLR102C, strain apc9, hits give low values 1 | S. cerevisiae deletion strains, locus YLR262C, strain YPT6, hits give low values 1.01 | S. cerevisiae deletion strains, locus YLR268W, strain sec22, hits give low values 0.993 | S. cerevisiae deletion strains, locus YLR371W, strain rom2, hits give low values 0.994 | S. cerevisiae deletion strains, locus YLR418C, strain cdc73, hits give low values 0.983 | S. cerevisiae deletion strains, locus YML016C, strain PPZ1, hits give low values 1 | S. cerevisiae deletion strains, locus YML032C, strain rad52, hits give low values 1.01 | S. cerevisiae deletion strains, locus YML124C, strain tub3, hits give low values 1.01 | S. cerevisiae deletion strains, locus YMR078C, strain ctf18, hits give low values 1.02 | S. cerevisiae deletion strains, locus YMR223W, strain ubp8, hits give low values 0.989 | S. cerevisiae deletion strains, locus YMR263W, strain SAP30, hits give low values 1.01 | S. cerevisiae deletion strains, locus YMR307W, strain GAS1, hits give low values 0.991 | S. cerevisiae deletion strains, locus YNL067W, strain RPL9B, hits give low values 1 | S. cerevisiae deletion strains, locus YNL128W, strain TEP1, hits give low values 0.998 | S. cerevisiae deletion strains, locus YNL233W, strain BNI4, hits give low values 0.978 | S. cerevisiae deletion strains, locus YNL250W, strain rad50, hits give low values 1.01 | S. cerevisiae deletion strains, locus YNL271C, strain bni1, hits give low values 1.01 | S. cerevisiae deletion strains, locus YNL298W, strain CLA4, hits give low values 1.01 | S. cerevisiae deletion strains, locus YNL307C, strain MCK1, hits give low values 1.03 | S. cerevisiae deletion strains, locus YNL322C, strain KRE1, hits give low values 0.996 | S. cerevisiae deletion strains, locus YNR052C, strain pop2, hits give low values 1 | S. cerevisiae deletion strains, locus YOL012C, strain htz1 1.12 | S. cerevisiae deletion strains, locus YOL147C, strain pex11, hits give low values 1 | S. cerevisiae deletion strains, locus YOR061W, strain CKA2, hits give low values 1 | S. cerevisiae deletion strains, locus YOR069W, strain VPS5, hits give low values 1 | S. cerevisiae deletion strains, locus YOR136W, strain idh2, hits give low values 0.998 | S. cerevisiae deletion strains, locus YOR144C, strain elg1, hits give low values 1.02 | S. cerevisiae deletion strains, locus YOR184W, strain ser1, hits give low values 0.976 | S. cerevisiae deletion strains, locus YOR316C, strain cot1, hits give low values 1.01 | S. cerevisiae deletion strains, locus YPL055C, strain LGE1, hits give low values 0.988 | S. cerevisiae deletion strains, locus YPL241C, strain CIN2, hits give low values 0.997 | S. cerevisiae deletion strains, locus YPR119W, strain clb2, hits give low values 1.01 | S. cerevisiae deletion strains, locus YPR141C, strain kar3, hits give low values 1.02 | S. cerevisiae deletion strains, locus YPR163C, strain tif3, hits give low values 1.01 | S. cerevisiae deletion strains, locus YPR167C, strain met16, hits give low values 1.01 | S. cerevisiae deletion strains, strain wtn01, hits give low values 0.986 | S. cerevisiae strains, strain wild type, hits give low values 0.972

— PubChem BioAssay AID1159580 (chemical genetic matrix, 2015)
